PMC7862700, “An all-to-all approach to the identification of sequence-specific readers for epigenetic DNA modifications on cytosine”

Assays:
Test in all cases: DAPPL (digital affinity profiling via proximity ligation, sequencing); 10 mM Tris-HCl pH 7.5, 50 mM NaCl, 1 mM DTT, 4% glycerol, room temperature, 30 min; GST-TFs on glutathione beads, 16-mer random dsDNA library, 0.1% formaldehyde crosslink after washing; high values mean tight binding
[1] = target: T1, FEV (Homo sapiens, UniProt Q99581 1-238); conditions: protein: recombinant; tags: N-terminal GST; dsDNA, one strand shown
T1 sequence: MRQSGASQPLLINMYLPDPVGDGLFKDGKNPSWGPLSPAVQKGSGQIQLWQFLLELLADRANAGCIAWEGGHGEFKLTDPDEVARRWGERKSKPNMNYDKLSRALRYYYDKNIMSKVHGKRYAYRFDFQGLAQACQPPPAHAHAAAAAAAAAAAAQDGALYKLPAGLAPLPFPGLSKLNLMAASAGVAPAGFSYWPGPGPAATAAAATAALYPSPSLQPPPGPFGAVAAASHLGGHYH
Outline: (§1)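 Human transcription factors were made in yeast as GST fusions, captured on glutathione beads and barcoded with DNA. With a tag-only sample included, the pool was incubated with 200 nmole of a random double-stranded 16-mer DNA library in Tris/NaCl/DTT/glycerol buffer at room temperature for 30 min, then crosslinked with 0.1% formaldehyde after washing, ligated by proximity, amplified and sequenced. For binding signal, each hexamer's read frequency for a factor is divided by its frequency for the tag-only sample.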

[2] = target: ETV5 (Homo sapiens, UniProt P41161 1-510); conditions: protein: recombinant; tags: N-terminal GST; dsDNA, one strand shown
Outline: as §1

[3] = target: HSF1 (Homo sapiens, UniProt Q00613 1-529); conditions: protein: recombinant; tags: N-terminal GST; chain copies: 3; dsDNA, one strand shown
Outline: as §1

[4] = target: T2, SPIC (Homo sapiens, UniProt Q8N5J4 1-248); conditions: protein: recombinant; tags: N-terminal GST; dsDNA, one strand shown
T2 sequence: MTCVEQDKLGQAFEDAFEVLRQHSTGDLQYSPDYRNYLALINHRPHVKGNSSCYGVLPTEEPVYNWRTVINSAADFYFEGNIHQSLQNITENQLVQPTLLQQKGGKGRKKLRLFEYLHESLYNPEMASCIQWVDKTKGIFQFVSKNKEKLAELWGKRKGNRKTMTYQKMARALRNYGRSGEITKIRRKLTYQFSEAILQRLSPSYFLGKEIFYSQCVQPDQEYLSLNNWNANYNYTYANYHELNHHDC
Outline: as §1

[5] = target: ELF4 (Homo sapiens, UniProt Q99607 1-663); conditions: protein: recombinant; tags: N-terminal GST; dsDNA, one strand shown
Outline: as §1

[6] = target: T3, ELK4 (Homo sapiens, UniProt P28324-2 1-405); conditions: protein: recombinant; tags: N-terminal GST; dsDNA, one strand shown
T3 sequence: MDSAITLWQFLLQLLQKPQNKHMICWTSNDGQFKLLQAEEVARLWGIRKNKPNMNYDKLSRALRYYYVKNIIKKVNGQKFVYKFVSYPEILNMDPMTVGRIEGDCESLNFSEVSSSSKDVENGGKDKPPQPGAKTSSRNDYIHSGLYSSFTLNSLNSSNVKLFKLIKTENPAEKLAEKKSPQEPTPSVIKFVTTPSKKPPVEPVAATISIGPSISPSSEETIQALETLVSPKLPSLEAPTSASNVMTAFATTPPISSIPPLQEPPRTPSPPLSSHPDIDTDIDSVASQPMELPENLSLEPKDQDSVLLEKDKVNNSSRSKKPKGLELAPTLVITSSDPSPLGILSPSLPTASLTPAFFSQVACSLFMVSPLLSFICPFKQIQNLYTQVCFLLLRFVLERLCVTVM
Outline: as §1

[7] = target: T4, ETV2 (Homo sapiens, UniProt O00321 1-342); conditions: protein: recombinant; tags: N-terminal GST; dsDNA, one strand shown
T4 sequence: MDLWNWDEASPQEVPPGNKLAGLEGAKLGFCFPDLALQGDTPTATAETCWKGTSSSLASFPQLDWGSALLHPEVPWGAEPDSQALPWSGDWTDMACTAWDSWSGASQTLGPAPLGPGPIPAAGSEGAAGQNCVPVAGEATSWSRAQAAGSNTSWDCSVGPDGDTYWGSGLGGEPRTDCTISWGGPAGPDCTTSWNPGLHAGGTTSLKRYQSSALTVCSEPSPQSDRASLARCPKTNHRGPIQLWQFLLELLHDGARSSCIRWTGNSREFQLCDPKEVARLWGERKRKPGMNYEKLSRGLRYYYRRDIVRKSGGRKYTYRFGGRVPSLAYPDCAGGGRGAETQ
Outline: as §1

[8] = target: T5, ELF3 (Homo sapiens, UniProt P78545 1-371); conditions: protein: recombinant; tags: N-terminal GST; dsDNA, one strand shown
T5 sequence: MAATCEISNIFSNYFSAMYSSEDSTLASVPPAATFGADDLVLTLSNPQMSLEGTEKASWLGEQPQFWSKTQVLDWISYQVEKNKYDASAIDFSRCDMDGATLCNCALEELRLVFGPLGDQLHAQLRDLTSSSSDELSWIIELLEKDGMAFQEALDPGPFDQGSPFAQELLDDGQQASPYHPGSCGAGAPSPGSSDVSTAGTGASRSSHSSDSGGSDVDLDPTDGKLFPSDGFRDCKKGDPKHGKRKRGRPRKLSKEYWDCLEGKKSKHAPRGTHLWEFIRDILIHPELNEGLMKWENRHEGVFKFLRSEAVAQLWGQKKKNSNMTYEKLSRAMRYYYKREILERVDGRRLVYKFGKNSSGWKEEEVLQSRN
Outline: as §1

[9] = target: CRX (Homo sapiens, UniProt O43186 1-299); conditions: protein: recombinant; tags: N-terminal GST; dsDNA, one strand shown
Outline: as §1

[10] = target: ETV1 (Homo sapiens, UniProt P50549 1-477); conditions: protein: recombinant; tags: N-terminal GST; dsDNA, one strand shown
Outline: as §1

[11] = target: T6, ERF (Homo sapiens, UniProt P50548 1-548); conditions: protein: recombinant; tags: N-terminal GST; dsDNA, one strand shown
T6 sequence: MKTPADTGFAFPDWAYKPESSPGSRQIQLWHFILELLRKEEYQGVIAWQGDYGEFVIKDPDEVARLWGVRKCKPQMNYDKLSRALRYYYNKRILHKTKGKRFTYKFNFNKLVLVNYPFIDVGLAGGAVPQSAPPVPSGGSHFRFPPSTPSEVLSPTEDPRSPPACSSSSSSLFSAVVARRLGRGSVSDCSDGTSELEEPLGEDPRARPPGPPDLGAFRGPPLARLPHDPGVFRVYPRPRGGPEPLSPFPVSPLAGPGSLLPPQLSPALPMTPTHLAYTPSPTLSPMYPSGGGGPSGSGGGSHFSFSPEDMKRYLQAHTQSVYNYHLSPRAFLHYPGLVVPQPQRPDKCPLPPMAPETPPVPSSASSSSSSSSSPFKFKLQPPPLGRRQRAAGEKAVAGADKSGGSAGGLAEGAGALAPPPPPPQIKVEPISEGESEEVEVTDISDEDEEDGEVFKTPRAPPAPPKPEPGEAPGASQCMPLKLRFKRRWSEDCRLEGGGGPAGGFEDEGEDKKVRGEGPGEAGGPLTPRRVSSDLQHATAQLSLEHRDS
Outline: as §1

[12] = target: T7, ETV3L (Homo sapiens, UniProt Q6ZN32 1-361); conditions: protein: recombinant; tags: N-terminal GST; dsDNA, one strand shown
T7 sequence: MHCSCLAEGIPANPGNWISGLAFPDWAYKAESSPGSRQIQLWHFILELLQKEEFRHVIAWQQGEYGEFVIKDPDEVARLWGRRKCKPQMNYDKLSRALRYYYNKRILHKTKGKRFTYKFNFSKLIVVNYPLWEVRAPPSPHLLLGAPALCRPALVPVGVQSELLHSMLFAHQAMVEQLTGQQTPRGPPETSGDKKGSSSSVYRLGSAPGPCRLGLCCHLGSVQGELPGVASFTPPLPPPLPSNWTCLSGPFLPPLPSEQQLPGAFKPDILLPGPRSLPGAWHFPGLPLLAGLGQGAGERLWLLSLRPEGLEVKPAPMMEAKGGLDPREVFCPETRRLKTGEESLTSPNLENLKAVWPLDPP
Outline: as §1

[13] = target: T8, ETS2 (Homo sapiens, UniProt P15036 1-469); conditions: protein: recombinant; tags: N-terminal GST; dsDNA, one strand shown
T8 sequence: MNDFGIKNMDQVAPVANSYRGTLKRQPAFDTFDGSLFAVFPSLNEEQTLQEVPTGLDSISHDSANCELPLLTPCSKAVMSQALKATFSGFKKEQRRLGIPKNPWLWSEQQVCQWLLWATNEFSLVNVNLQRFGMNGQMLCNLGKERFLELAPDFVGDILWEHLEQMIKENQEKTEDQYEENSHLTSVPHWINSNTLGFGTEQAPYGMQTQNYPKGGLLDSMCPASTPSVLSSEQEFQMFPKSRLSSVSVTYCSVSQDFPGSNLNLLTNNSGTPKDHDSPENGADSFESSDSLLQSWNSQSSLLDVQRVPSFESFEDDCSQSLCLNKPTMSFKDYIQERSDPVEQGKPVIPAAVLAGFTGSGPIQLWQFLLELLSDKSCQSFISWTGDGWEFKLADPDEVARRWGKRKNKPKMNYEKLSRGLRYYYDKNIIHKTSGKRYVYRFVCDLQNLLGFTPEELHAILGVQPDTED
Outline: as §1

[14] = target: T9, SPDEF (Homo sapiens, UniProt O95238 1-335); conditions: protein: recombinant; tags: N-terminal GST; dsDNA, one strand shown
T9 sequence: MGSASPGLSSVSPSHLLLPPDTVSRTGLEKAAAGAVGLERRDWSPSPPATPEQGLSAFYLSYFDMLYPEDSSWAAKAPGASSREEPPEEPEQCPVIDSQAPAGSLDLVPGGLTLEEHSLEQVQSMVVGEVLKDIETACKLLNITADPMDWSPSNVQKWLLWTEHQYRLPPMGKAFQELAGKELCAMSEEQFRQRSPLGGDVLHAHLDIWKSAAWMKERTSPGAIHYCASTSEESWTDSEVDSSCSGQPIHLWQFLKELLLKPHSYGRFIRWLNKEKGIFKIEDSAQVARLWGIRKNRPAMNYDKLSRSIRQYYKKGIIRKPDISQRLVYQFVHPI
Outline: as §1

[15] = target: T10, ETV7 (Homo sapiens, UniProt Q9Y603 1-341); conditions: protein: recombinant; tags: N-terminal GST; dsDNA, one strand shown
T10 sequence: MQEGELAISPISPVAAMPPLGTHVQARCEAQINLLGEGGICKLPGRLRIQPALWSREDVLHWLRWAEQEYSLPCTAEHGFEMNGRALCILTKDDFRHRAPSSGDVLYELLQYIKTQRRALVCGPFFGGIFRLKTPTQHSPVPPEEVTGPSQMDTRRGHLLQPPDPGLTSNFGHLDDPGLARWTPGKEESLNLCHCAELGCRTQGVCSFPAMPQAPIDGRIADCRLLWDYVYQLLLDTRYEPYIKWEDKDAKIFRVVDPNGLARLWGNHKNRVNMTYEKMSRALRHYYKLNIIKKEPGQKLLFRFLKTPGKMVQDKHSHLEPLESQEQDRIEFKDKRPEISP
Outline: as §1

[16] = target: T11, ELF5 (Homo sapiens, UniProt Q9UKW6-2 1-255); conditions: protein: recombinant; tags: N-terminal GST; dsDNA, one strand shown
T11 sequence: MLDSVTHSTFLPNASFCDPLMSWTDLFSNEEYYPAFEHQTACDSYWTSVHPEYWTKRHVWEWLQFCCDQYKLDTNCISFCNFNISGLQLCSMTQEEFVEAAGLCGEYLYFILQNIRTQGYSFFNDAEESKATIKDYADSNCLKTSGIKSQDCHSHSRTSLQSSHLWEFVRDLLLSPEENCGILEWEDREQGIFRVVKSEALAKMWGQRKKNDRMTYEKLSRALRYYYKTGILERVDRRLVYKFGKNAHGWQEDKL
Outline: as §1

[17] = target: T12, ETV3 (Homo sapiens, UniProt P41162-2 1-143); conditions: protein: recombinant; tags: N-terminal GST; dsDNA, one strand shown
T12 sequence: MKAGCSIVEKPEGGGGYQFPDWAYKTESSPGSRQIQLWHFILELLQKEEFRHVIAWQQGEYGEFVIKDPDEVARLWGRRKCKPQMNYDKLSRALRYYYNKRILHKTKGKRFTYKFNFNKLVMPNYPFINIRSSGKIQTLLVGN
Outline: as §1

[18] = target: ETV6 (Homo sapiens, UniProt P41212 1-452); conditions: protein: recombinant; tags: N-terminal GST; dsDNA, one strand shown
Outline: as §1

ETV1, sequence (P50549 whole entry): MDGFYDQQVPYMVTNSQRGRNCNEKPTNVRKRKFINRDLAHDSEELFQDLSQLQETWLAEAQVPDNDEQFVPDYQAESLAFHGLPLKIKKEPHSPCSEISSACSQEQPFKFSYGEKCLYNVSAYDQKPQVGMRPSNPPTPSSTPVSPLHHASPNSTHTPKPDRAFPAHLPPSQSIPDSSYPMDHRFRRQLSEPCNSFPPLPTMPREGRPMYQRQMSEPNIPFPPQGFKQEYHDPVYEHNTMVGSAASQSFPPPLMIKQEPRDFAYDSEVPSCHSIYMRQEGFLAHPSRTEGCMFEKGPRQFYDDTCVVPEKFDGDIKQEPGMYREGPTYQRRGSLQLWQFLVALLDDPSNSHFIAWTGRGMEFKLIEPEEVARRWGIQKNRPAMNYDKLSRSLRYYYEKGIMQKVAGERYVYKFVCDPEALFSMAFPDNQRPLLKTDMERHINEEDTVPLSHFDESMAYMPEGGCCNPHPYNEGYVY
CRX, sequence (O43186 whole entry): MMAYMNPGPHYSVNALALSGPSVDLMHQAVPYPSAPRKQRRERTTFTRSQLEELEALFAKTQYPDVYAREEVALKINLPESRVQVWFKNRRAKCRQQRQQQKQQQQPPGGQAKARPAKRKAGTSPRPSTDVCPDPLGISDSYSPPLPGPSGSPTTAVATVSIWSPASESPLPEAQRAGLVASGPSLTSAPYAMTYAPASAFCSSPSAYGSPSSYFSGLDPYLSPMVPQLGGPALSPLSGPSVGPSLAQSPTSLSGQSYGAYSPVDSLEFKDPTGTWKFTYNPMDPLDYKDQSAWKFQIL
HSF1, sequence (Q00613 whole entry): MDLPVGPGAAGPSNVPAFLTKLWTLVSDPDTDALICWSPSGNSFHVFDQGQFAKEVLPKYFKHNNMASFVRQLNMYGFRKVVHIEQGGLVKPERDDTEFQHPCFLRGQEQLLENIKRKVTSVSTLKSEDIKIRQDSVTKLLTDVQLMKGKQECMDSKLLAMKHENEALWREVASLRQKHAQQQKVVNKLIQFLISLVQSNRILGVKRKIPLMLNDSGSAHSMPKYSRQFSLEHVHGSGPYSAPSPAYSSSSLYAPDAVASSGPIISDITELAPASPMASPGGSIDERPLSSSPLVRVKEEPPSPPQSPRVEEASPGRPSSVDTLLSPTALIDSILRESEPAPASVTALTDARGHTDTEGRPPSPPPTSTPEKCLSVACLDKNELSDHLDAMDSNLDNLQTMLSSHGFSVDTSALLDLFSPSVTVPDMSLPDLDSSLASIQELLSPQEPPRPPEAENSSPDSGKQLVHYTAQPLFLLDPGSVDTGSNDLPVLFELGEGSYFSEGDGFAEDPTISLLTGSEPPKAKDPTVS
ETV5, sequence (P41161 whole entry): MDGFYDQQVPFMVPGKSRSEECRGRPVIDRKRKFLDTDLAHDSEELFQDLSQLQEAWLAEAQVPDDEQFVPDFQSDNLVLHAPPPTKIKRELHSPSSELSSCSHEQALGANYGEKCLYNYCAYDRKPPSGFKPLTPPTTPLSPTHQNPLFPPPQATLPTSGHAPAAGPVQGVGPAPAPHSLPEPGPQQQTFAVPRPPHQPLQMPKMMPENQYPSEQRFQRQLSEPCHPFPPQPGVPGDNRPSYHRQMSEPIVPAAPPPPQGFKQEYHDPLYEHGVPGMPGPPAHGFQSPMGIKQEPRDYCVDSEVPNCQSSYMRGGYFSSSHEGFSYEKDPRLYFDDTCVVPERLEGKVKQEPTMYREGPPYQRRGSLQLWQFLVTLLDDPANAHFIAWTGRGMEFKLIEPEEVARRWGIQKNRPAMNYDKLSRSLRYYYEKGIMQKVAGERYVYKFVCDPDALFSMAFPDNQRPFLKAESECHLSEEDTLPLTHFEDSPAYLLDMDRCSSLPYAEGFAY
ETV6, sequence (P41212 whole entry): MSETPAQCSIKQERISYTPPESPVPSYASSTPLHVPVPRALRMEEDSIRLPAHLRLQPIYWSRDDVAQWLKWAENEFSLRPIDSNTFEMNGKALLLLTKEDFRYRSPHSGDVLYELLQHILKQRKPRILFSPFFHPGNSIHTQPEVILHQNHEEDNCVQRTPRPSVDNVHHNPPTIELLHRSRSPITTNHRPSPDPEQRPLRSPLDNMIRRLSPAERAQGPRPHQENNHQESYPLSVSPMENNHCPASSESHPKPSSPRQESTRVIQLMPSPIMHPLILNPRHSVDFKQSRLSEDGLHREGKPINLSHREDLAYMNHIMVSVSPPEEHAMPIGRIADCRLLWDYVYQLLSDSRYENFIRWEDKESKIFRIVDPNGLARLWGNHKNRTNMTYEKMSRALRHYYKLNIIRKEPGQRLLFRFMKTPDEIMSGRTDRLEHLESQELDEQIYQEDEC
ELF4, sequence (Q99607 whole entry): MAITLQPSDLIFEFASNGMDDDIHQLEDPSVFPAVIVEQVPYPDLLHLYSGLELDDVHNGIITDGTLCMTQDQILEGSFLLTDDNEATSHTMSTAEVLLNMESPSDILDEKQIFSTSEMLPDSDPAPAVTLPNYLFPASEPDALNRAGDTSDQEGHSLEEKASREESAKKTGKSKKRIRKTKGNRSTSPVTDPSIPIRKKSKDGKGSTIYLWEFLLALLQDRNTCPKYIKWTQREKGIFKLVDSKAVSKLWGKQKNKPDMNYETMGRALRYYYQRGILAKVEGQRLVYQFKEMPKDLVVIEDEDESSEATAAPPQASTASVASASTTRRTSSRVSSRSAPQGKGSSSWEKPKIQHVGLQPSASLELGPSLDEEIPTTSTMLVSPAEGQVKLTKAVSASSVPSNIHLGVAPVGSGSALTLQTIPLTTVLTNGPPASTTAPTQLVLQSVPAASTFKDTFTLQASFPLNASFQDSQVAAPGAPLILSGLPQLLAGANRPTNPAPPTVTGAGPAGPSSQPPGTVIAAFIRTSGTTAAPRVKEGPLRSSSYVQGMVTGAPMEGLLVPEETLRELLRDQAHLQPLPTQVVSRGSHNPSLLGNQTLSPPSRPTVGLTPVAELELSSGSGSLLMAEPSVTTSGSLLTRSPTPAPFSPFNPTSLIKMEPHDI

Sequence	binding signal [1]	binding signal [2]	binding signal [3]	binding signal [4]	binding signal [5]	binding signal [6]	binding signal [7]	binding signal [8]	binding signal [9]	binding signal [10]	binding signal [11]	binding signal [12]	binding signal [13]	binding signal [14]	binding signal [15]	binding signal [16]	binding signal [17]	binding signal [18]
CTACTT	2.08 fold enrichment (6-mer frequency, TF over GST control)	1.78 fold enrichment (6-mer frequency, TF over GST control)	1.44 fold enrichment (6-mer frequency, TF over GST control)	1.89 fold enrichment (6-mer frequency, TF over GST control)	1.82 fold enrichment (6-mer frequency, TF over GST control)	1.87 fold enrichment (6-mer frequency, TF over GST control)	1.84 fold enrichment (6-mer frequency, TF over GST control)	1.89 fold enrichment (6-mer frequency, TF over GST control)	1.78 fold enrichment (6-mer frequency, TF over GST control)	1.89 fold enrichment (6-mer frequency, TF over GST control)	1.85 fold enrichment (6-mer frequency, TF over GST control)	1.84 fold enrichment (6-mer frequency, TF over GST control)	1.95 fold enrichment (6-mer frequency, TF over GST control)	1.79 fold enrichment (6-mer frequency, TF over GST control)	1.8 fold enrichment (6-mer frequency, TF over GST control)	2 fold enrichment (6-mer frequency, TF over GST control)	1.76 fold enrichment (6-mer frequency, TF over GST control)	2.02 fold enrichment (6-mer frequency, TF over GST control)
ACTATC	1.13 fold enrichment (6-mer frequency, TF over GST control)	1.13 fold enrichment (6-mer frequency, TF over GST control)	1.13 fold enrichment (6-mer frequency, TF over GST control)	1.19 fold enrichment (6-mer frequency, TF over GST control)	1.24 fold enrichment (6-mer frequency, TF over GST control)	1.2 fold enrichment (6-mer frequency, TF over GST control)	1.32 fold enrichment (6-mer frequency, TF over GST control)	1.22 fold enrichment (6-mer frequency, TF over GST control)	1.15 fold enrichment (6-mer frequency, TF over GST control)	1.15 fold enrichment (6-mer frequency, TF over GST control)	1.21 fold enrichment (6-mer frequency, TF over GST control)	1.15 fold enrichment (6-mer frequency, TF over GST control)	1.19 fold enrichment (6-mer frequency, TF over GST control)	1.18 fold enrichment (6-mer frequency, TF over GST control)	1.19 fold enrichment (6-mer frequency, TF over GST control)	1.13 fold enrichment (6-mer frequency, TF over GST control)	1.13 fold enrichment (6-mer frequency, TF over GST control)	1.1 fold enrichment (6-mer frequency, TF over GST control)
